Laboratory results: ChEMBL document CHEMBL1201862, “PubChem BioAssay data set” (2004)
The campaign covered roughly 310,000 compounds. About 17,000 (5.5%) were called active. Another 11% or so got no clear call; they are omitted. No cut-off for these calls is given here. The entries come from a sample that favours actives as a whole.

Biological target: T1, Nuclear receptor ROR-gamma (Mus musculus) (UniProt P51450)
T1 sequence (whole entry): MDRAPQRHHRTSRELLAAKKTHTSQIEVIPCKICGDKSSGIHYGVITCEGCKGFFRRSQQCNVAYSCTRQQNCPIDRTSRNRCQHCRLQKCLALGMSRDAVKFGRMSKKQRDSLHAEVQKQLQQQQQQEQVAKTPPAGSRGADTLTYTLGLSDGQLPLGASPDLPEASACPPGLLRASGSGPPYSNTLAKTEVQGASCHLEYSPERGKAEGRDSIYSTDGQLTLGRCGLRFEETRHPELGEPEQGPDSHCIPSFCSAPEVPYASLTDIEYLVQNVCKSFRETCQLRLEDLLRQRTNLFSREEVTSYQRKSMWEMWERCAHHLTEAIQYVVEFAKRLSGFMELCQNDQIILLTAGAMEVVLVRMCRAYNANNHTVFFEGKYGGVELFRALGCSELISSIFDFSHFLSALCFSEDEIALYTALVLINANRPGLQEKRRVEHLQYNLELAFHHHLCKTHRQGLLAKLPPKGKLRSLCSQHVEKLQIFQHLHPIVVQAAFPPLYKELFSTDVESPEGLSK
Test: qHTS for inhibitors of ROR gamma transcriptional activity.
Assay type: functional

Potency, active:
O=C(/C=C/c1ccc(Cl)cc1)c1cccs1 15.8 µM
COc1ccccc1/C=C/C(=O)c1cccs1 25.1 µM
c1ccc(-n2ncc3c(NCc4cccnc4)ncnc32)cc1 501 µM
